Screens from PubChem BioAssay.
The list is not random: actives were taken first. Their share in the collection is about 7.3%.
FLuc counter = firefly luciferase modulation, counter-screen for miR-21 project | 6.9% of 360,000 active | P08659 | Potency, µM (titrated, usually from 57.5 µM), for the others: at the top dose activity change, negative = inhibition, usual class: inhibitors | AID 588342 | purified FLuc, Km substrates, luminescence inhibition;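 note: plate controls were vehicle for no effect and reference inhibitor for full effect; nearly all actives have a fitted effect of over 55% in size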
Target sequence (P08659 whole entry, looked up): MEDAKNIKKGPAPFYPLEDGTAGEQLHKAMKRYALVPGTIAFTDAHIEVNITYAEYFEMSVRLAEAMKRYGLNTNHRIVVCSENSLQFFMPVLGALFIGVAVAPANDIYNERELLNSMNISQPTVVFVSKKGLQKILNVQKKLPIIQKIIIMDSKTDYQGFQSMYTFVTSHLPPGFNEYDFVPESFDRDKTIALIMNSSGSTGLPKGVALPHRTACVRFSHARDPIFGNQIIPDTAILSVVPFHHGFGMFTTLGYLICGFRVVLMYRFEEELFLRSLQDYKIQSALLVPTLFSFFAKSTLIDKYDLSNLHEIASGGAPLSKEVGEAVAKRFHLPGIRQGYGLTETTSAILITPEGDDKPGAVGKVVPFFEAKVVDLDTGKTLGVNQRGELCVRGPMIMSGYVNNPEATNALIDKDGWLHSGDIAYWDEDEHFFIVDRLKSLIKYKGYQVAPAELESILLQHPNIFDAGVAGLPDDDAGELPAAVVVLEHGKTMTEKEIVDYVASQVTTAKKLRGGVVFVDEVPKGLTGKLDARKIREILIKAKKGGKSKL
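Biochemical qHTS of compounds, final roughly 60 µM downward over six points, against 10 nM purified firefly luciferase using Km concentrations of substrates (10 uM D-luciferin, 10 uM ATP) in Tris acetate pH 7.5 buffer; luminescence output.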
SMN2 splice up = enhancers of SMN2 splice variant expression; Potency, µM (series often up to 46.1 µM), for inactives: at the top dose activity change, positive = activation, most hits filed as activators; 2.8% of 210,000 active; HEK293 SMN2-luciferase splicing reporter, luminescence, 30-36 h; note: % of control where 0% means no effect; nearly all actives have a fitted effect of over 55% in size
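HEK293 cells carry an SMN2 […]–luciferase reporter in which exon 7 inclusion puts luciferase in frame. Cells were plated 10-12 h before compound addition, then incubated 30-36 h at 37C. ONE-Glo luminescence was read; sodium butyrate at 4.5 mM final served as control.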
NPC1 promoter act = activates the NPC1 promoter | 2.4% of 320,000 active | AID 485313 | Potency, µM (highest dose often 9.22 µM), inactives show top-dose activation, usual class: activators | Huh7 NPC1 promoter luciferase reporter, 24 h; note: % of control where 0% means no effect; nearly all actives have a fitted effect of over 60% in size
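NPC1 promoter–luciferase Huh7 cells; 24 h compound; luminescence.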
Rab9 promoter act = activates the Rab9 promoter; Huh7 Rab9 promoter-luciferase reporter, luminescence, 24 h; Potency, µM (doses to about 9.22 µM), for inactives: top-dose activation, negative = inhibition, actives largely listed as activators; 2.8% of 320,000 active; AID 485297; note: % of control where 0% means no effect; nearly all actives have a fitted effect of over 60% in size
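Rab9 promoter-driven luciferase in stably transfected Huh7 cells; 1500 cells/well rested 2 h, exposed to compound in DMSO for 24 h at 37 °C, 5% CO2. Luminescence read 10 min after adding luciferase reagent at ambient temperature.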
KinaseGlo FLuc = Kinase-Glo luciferase inhibition (counter-screen); Q27757; Kinase-Glo luciferase, ATP luminescence, 8 min; Potency, µM (doses to about 38.3 µM), inactives show at the top dose activity change, negative = inhibition, usual class: inhibitors; 0.28% of 200,000 active; AID 1379; note: % is set by controls: 0 for no effect and ±100 for the full control effect; nearly all actives have a fitted effect of over 60% in size
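Light output from Kinase-Glo luciferase with luciferin and 10 uM ATP in 50 mM imidazole pH 7.2, KCl, MgCl2, Tween 20, BSA; compound pin-delivered, 8-min ambient incubation, then luminescence read.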
ELG1 genotoxic = inducers of genotoxicity in HEK293T ELG1-luciferase cells | Potency, µM (titrated, usually from 46 µM), for the others: at the top dose activity change, positive = activation, hits mostly activators | AID 504466 | 1.3% of 330,000 active | HEK293T ELG1-luciferase reporter, luminescence, 16 h; note: % of control where 0% means no effect; nearly all actives have a fitted effect of over 60% in size
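Cells (2,000/well) expressing the ELG1-luciferase fusion are dosed by pin tool and kept 16 hr at 37 °C, 5% CO2. Signal comes from ONE-Glo luciferase reagent after 30 min at room temperature.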
The depositor's hits bear a star; ? = inconclusive; . = no result shown; [ ] = dose if it differs, or a comment. Calls come from the whole dose curve; as a rule, active = well fitted curve in the direction sought with a large enough effect; inconclusive = small, poorly fitted or top-dose-only effect, or another doubt; inactive = no such curve, though single readings can be large; an effect the other way counts as inactive or inconclusive. Potency is the fitted concentration of half-maximal effect.

SMILES	FLuc counter	SMN2 splice up	NPC1 promoter act	Rab9 promoter act	KinaseGlo FLuc	ELG1 genotoxic
COc1ccc(C)cc1S(=O)(=O)Nc1cccc(-c2ccc(N3CCC(C)CC3)nn2)c1	2.4µM*	.	.	.	.	.
COc1cc(/C=N/N=C2/NC(=O)C(Cc3ccc(F)cc3)S2)ccc1O (stereo not given)	2.7µM*	31%	17%	25%	-7%	?
Cc1ccc(C(=O)Nc2cccc(C(=O)N3CCOCC3)c2)cc1	9.5µM*	?	4µM*	2µM*	-3%	?
Cc1ccc(NC(=O)Nc2ccc(F)cc2)cc1Cl	2.7µM*	?	?	?	-2%	12%
COc1ccc(Nc2ncnc3sccc23)cc1	24µM*	.	?	?	.	14%
Cc1ccc(-c2csc(NC(=O)c3c(C)noc3C)n2)s1	.	.	.	.	.	1%
CCn1ccnc1CN(C)Cc1cn(-c2cccc(C)c2)nc1-c1cccc(F)c1	?	.	-7%	-4%	4%	-5%
COc1cc2c(cc1OC)-c1cc(Nc3cccc(F)c3)nc(=O)n1CC2	?	.	-5%	5%	.	9%
COc1ccc(C(=O)Nc2ccccc2C(=O)N2CCCCCC2)cc1	0%	.	?	4%	.	5%
NC(=O)c1ccccc1OCC(=O)Nc1ccc(Cl)c(Cl)c1	0.67µM*	.	0.35µM*	0.35µM*	.	1.2µM*
COc1cc2c(cc1OC)-c1cc(Nc3ccc(F)cc3)nc(=O)n1CC2	-12%	.	-1%	-1%	.	?
C[C@@H](C(=O)Nc1ccc2ccccc2c1)[C@@H]1C[C@@]1(C)[C@@H](NS(=O)(=O)c1ccc2ccccc2c1)c1ccccc1	.	-12%	.	.	-3%	.
Cc1cc(C)cc(NC2=C(N)C(=O)c3ccccc3C2=O)c1	15µM*	.	?	?	.	?
CCN(CC)c1ccc(/C=N/NC(=O)c2ccco2)c(O)c1	5.4µM*	.	-5%	-17%	.	23µM*
Cc1ccc2nc(-c3cc(NC(=O)c4ccc5c(c4)OCCO5)ccc3Cl)oc2c1	?	6%	.	.	.	.
Cc1ccc(NS(=O)(=O)c2cccc(C(=O)N/N=C/c3c(C)nn(-c4ccccc4)c3N3CCCC3)c2)c(C)c1	5%	-17%[1.84 µM]	-4%	-3%	-1%	-7%
CCCCOC1(c2ccccc2)NC(=S)NN=C1c1ccccc1 (stereo not given)	2%	-1%	-3%	-6%	-4%	2%
O=C(Nc1ccccn1)c1ccc(Br)s1	11µM*	.	1.8µM*	4µM*	.	?
Cc1ccn2cc(CCNS(=O)(=O)c3ccc4c(c3)OCCO4)nc2c1	1%	-3%	-1%	-2%	-1%	3%
O=C(Nc1ccc2c(c1)OCO2)Nc1ccc(Br)cn1	6µM*	13µM*	4µM*	1.6µM*	-2%	7.3µM*
N#C/C(=C(/O)COC(=O)c1ccccc1O)c1nc2ccccc2s1	21µM*	-42%	-3%	1%	1%	-9%
CC(C)c1ccc(NC(=O)Nc2csc3c2CCCC3)cc1	4.8µM*	-30%	.	.	.	.
CCN(CC)c1ccc(C=Nc2ccc(C#N)cc2)c(O)c1	-12%	-7%	0%	1%	-1%	9%
O=[N+]([O-])c1cccc(NC(=S)N2CCCC2)c1	0%	.	-3%	0%	.	-4%
O=C(/C=C/c1ccc2c(c1)OCCO2)c1ccccc1	0.48µM*	.	2.8µM*	1µM*	.	?
SMILES	FLuc counter	SMN2 splice up	NPC1 promoter act	Rab9 promoter act	KinaseGlo FLuc	ELG1 genotoxic
COc1cccc(/C=C2\SC(=S)N(c3cccnc3)C2=O)c1OC	2.4µM*	10%	-1%	-4%	0%	0%
O=C(CN1CCN(c2ccccn2)CC1)Nc1ccc2ccccc2c1	17µM*	-22%	11%	21%	-4%	?
O=C(NC1CCN(Cc2ccccc2)CC1)c1ccc2c(c1)OCCCO2	-9%	.	-2%	3%	.	0%
NC(=S)N=Nc1ccc(NN=C(N)N)cc1	21µM*	.	-2%	4%	.	-5%
O=S(=O)(Nc1cccc(-c2ccc(N3CCOCC3)nn2)c1)c1ccc(F)cc1F	7.6µM*	.	.	.	.	.
Cc1c(C(=O)O)cccc1-c1ccc(/C=C2/NC(=O)N(c3ccccc3)C2=O)o1	9.5µM*	.	?	1µM*	2%	13%
COc1cc(SSc2cc(OC)cc([N+](=O)[O-])c2N)c(N)c([N+](=O)[O-])c1	8.5µM*	.	-2%	0%	.	-8%
CCOC(=O)C1=C(CN2CCN(C(=O)c3ccco3)CC2)NC(=O)NC1c1ccc(Cl)cc1 (stereo not given)	-1%	.	-1%	0%	.	0%
Cc1noc(C)c1C(=O)Nc1nc2ccc(F)cc2s1	4.3µM*	.	1.6µM*	3.2µM*	.	?
Cc1cc(=O)oc2cc(OCC(=O)NC3CCCC3)ccc12	0%	.	1%	-1%	.	7%
COC(=O)c1cc(NC(=O)/C=C/c2ccccc2)ccc1O	11µM*	.	?	?	-1%	7%
c1cnc2cc(-c3ccsc3)ncc2c1	?	.	?	0%	.	9%
c1ccc(CCc2nc(-c3ccccc3)no2)cc1	12µM*	28%	?	?	-5%	?
O=C(CN1CCN(Cc2ccccc2)CC1)NC(=O)NCc1ccco1	0%	0%	9%	3%	-3%	-5%
CSc1nsc(N/N=C/c2ccc3c(c2)OCO3)c1C#N	1.7µM*	5.6µM*	2.5µM*	0.79µM*	-5%	?
CC(=O)N1CC=C2C(C#N)=C(N)C(C#N)(C#N)C(C)C2C1 (stereo not given)	3%	.	2%	-4%	0%	-8%
COc1ccccc1OCc1ccc(C(=O)N/N=C/c2ccco2)cc1	-9%	9%	-1%	-2%	0%	-1%
O=C(/C=C/c1ccc([N+](=O)[O-])cc1)NCc1cccs1	?	-34%	-3%	0%	-2%	3%
CCN1CCc2c(sc(NC(=S)NC(=O)c3ccccc3)c2C#N)C1	-9%	-1%	-2%	3%	-1%	3%
COCCN=C1Sc2nc3ccc(C)cc3cc2CN1Cc1ccco1	11µM*	20%	16%	22%	-2%	12%
O=C(CSc1ccc(-c2ccccn2)nn1)Nc1cccc(F)c1	13µM*	.	7%	14%	.	?
O=C(c1cc2cc(Cl)cc(Cl)c2oc1=O)N1CCOCC1	3%	.	-2%	-5%	.	0%
COC1=C(OC)C(=O)C(C/C=C(\C)CC/C=C(\C)CC/C=C(\C)CC/C=C(/C)CC/C=C(\C)CC/C=C(\C)CC/C=C(\C)CC/C=C(\C)CC/C=C(\C)CCC=C(C)C)=C(C)C1=O	.	2%	.	.	-3%	.
